In PubChem BioAssay (NCATS):
Results filed as inconclusive are left out. Calls of active or inactive are those of the source. The call rests on the fitted dose curve; in most records, active means well fitted curve in the direction sought with a large enough effect; inconclusive means small, poorly fitted or top-dose-only effect, or another doubt; inactive means no such curve, though single readings can be large; an effect the other way counts as inactive or inconclusive.

Experiments:
OV90 = test: Primary qHTS to identify gynecologic anti-cancer compounds using libraries of approved drugs and bioactive compounds (AID 1345084); conditions: Gynecologic cancer cell panel viability, ATPlite luminescence, 48 h; series mostly up to 57.5 µM; further: nearly all actives have a fitted effect of over 55% in size
Summary of the method: (§1)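 Cell viability after 48 h drug treatment, ATPlite luminescence readout; five doses.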

PA-1 = test: as above; conditions: Gynecologic cancer cell panel viability, ATPlite luminescence, 48 h; series mostly up to 57.5 µM
Summary of the method: as §1

Tov-21-G = test: as above; conditions: Gynecologic cancer cell panel viability, ATPlite luminescence, 48 h; series mostly up to 57.5 µM
Summary of the method: as §1

Tov112D = test: as above; conditions: Gynecologic cancer cell panel viability, ATPlite luminescence, 48 h; series mostly up to 57.5 µM
Summary of the method: as §1

SKOV3 = test: as above; conditions: Gynecologic cancer cell panel viability, ATPlite luminescence, 48 h; series mostly up to 57.5 µM
Summary of the method: as §1

[1] = Drug repurposing screens with cells derived from glioblastoma tumor samples (AID 1345199); conditions: GBM patient neurospheres viability, ATP luminescence, 48 h; further: nearly all actives have a fitted effect of over 40% in size
Summary of the method: (§2)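 Four patient lines of CD133+ GBM neurospheres were screened at several concentrations; hits were retested in those lines plus three slower-growing GBM lines, using 48-hour treatment and ATP-based viability.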

astro = test: as above; conditions: viability, ATP luminescence, 48 h; series mostly up to 45.9 µM
Summary of the method: as §2
On the % scale 0 is the no-effect control and ±100 the full control effect.

Cc1nn(C)c2c1C(c1ccc(C(F)(F)F)cc1)C(C#N)=C(N)O2 (stereo not given)
inactive: Potency (OV90) | Potency (PA-1) | Potency (Tov-21-G) | Potency (Tov112D)

CC(=O)NCCCCn1c2c(c3ccccc31)C(=O)NCC2
inactive: Potency (OV90) | Potency (PA-1) | Potency (Tov-21-G) | Potency (Tov112D)

C[C@]12C=CC(=O)C=C1CC[C@@H]1[C@@H]2[C@@H](O)C[C@@]2(C)[C@H]1CC[C@]2(O)C(=O)COC(=O)CCC(=O)O
inactive: Potency (OV90) | Potency (PA-1) | Potency (SKOV3) | Potency (Tov-21-G) | Potency (Tov112D) | activity, negative = cell killing ([1]; at 45.9 µM (top of the series), tumour line B) -11.2% | activity, negative = cell killing ([1]; at 45.9 µM (top of the series), tumour line D) -5.28% | activity, negative = cell killing ([1]; at 46 µM (top of the series), tumour line A) -20.8% | activity, negative = cell killing ([1]; at 46.1 µM (top of the series), tumour line C) 7.76% | Potency (astro)

Cc1cc(C)c(S(=O)(=O)N(Cc2ccc(-c3cccc(S(C)(=O)=O)c3)cc2)Cc2ccc(C(F)(F)F)o2)c(C)c1
inactive: Potency (OV90) | Potency (PA-1) | Potency (Tov-21-G) | Potency (Tov112D)

C=C(C(=O)O)[C@@H]1CC=C2CCC[C@H](C)[C@@]2(C)C1
inactive: Potency (OV90) | Potency (PA-1) | Potency (Tov-21-G) | Potency (Tov112D)

COc1ccc2cc(OCC3(C(=O)O)CN(C(=O)c4ccc(F)cc4)C3)ccc2c1
inactive: Potency (OV90) | Potency (PA-1) | Potency (Tov-21-G) | Potency (Tov112D)

COc1cc(CC(COC2OC(CO)C(O)C(O)C2O)c2cc(/C=C/CO)cc(OC)c2O)ccc1O (stereo not given)
inactive: Potency (OV90) | Potency (PA-1) | Potency (Tov-21-G) | Potency (Tov112D)

CC(=O)[C@@H]1CC[C@]2(C(=O)O)CC[C@]3(C)C(CCC4[C@@]5(C)CC[C@H](O)C(C)(C)C5CC[C@]43C)C12 (stereo not given in full)
inactive: Potency (OV90) | Potency (PA-1) | Potency (Tov-21-G) | Potency (Tov112D)

C[C@@H](Nc1cc(NS(=O)(=O)N2CCC2)nc(SCc2cccc(F)c2F)n1)[C@@H](O)CO
inactive: Potency (OV90) | Potency (PA-1) | Potency (Tov-21-G) | Potency (Tov112D)

CC(C)C(=O)O[C@@H]1[C@@H](O)[C@@H](O[C@H]2O[C@H](CO)[C@@H](O)[C@H](O)[C@H]2O)O[C@H](CO)[C@H]1O
inactive: Potency (OV90) | Potency (PA-1) | Potency (Tov-21-G) | Potency (Tov112D)

CCCCS(=O)(=O)Nc1ncnc(OCCOc2ncc(Br)cn2)c1-c1ccc(Br)cc1
inactive: Potency (OV90) | Potency (PA-1) | Potency (Tov-21-G) | Potency (Tov112D)
